mHTT CaM bind: mHTT-calmodulin interaction abrogation; AlphaScreen His-mHTT/GST-CaM binding, luminescence; P42858; inhibition, % at 15 µM; 190,000 compounds, 3.6% hits; AID 1671202
Target sequence (P42858 whole entry, looked up, change not shown): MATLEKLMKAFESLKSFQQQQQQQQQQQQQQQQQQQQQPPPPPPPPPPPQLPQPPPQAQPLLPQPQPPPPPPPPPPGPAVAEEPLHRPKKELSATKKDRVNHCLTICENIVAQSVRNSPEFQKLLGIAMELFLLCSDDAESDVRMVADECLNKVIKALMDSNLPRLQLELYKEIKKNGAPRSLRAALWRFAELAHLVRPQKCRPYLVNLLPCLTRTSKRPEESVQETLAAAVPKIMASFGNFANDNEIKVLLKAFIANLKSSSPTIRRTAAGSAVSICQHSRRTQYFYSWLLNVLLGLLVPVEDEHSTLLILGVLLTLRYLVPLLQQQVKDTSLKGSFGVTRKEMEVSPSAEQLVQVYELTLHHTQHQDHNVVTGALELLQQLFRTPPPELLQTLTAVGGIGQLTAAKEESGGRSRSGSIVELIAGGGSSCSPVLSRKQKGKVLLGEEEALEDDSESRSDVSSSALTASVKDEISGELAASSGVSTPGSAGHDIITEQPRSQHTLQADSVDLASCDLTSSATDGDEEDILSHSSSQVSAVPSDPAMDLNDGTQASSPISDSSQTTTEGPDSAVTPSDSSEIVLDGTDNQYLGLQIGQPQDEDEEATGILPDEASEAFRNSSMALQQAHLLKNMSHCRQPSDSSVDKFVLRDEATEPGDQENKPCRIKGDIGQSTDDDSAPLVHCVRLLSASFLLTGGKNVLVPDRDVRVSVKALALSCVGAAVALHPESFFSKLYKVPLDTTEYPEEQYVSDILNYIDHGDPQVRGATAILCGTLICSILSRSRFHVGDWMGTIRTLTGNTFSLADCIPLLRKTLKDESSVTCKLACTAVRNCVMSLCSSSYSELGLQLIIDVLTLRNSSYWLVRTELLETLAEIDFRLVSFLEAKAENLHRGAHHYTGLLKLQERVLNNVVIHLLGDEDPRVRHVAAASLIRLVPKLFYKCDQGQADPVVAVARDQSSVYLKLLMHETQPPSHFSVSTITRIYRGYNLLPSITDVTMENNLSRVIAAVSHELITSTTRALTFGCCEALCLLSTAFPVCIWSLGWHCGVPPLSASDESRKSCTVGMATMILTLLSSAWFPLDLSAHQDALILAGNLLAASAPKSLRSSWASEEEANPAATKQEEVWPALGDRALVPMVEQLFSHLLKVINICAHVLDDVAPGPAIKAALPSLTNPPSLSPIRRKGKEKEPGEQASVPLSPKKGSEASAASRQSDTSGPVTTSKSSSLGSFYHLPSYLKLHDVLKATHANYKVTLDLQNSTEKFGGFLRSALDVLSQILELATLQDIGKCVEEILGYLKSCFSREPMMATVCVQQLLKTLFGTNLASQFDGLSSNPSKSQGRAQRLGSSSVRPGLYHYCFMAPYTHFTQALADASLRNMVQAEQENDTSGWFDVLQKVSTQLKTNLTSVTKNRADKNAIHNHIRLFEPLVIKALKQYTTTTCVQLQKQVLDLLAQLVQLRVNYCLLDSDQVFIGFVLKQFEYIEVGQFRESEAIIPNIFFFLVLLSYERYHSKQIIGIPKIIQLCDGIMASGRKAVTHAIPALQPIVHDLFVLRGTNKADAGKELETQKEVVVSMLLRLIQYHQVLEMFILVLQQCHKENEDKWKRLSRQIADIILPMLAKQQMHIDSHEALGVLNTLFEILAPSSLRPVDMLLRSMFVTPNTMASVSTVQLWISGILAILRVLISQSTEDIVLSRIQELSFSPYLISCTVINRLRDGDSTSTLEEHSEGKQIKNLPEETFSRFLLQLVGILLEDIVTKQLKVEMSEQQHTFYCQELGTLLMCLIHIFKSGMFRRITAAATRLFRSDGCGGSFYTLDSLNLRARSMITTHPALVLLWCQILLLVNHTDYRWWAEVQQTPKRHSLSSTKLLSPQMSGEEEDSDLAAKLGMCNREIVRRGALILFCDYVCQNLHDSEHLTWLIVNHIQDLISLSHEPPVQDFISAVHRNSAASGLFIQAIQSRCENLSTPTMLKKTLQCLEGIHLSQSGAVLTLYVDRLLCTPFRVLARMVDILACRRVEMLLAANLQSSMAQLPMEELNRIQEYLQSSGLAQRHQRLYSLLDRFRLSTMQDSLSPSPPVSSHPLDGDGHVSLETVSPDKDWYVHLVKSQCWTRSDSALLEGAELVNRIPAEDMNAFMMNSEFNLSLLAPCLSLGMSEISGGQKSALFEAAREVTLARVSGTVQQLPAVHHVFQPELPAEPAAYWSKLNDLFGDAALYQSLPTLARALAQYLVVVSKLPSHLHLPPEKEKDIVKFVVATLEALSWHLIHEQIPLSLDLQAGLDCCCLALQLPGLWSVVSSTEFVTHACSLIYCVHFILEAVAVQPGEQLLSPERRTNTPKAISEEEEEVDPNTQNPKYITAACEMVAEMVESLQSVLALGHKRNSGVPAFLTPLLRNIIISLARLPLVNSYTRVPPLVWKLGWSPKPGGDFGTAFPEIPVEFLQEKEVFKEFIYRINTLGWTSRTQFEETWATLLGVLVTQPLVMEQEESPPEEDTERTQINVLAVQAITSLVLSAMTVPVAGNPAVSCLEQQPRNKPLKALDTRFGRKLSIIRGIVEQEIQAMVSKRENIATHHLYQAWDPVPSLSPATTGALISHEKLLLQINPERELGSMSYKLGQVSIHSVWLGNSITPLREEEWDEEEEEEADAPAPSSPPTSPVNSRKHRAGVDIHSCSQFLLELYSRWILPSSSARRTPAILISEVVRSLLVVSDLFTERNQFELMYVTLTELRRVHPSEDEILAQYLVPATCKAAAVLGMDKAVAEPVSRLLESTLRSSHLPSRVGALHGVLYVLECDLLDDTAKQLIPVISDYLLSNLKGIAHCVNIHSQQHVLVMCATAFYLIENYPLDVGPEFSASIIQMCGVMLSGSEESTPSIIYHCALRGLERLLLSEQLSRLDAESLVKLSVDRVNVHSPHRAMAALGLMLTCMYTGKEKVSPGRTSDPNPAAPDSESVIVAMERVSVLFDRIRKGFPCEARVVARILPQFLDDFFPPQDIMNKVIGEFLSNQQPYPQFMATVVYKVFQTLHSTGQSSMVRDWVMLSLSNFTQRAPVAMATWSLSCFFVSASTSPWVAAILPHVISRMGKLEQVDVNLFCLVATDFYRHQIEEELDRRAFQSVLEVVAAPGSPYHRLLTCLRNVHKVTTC
Pf apPOL inh: Pf-apPOL DNA polymerase inhibition. inhibition, % at 10 µM. 210,000 compounds, 0.25% hits. Recombinant Pf-apPOL, molecular beacon fluorescence, 1.5 h
A number is an active result; 0 = inactive; - = no result shown; ! = repeats disagree. The list is not random: actives were taken first. Their share in the collection is about 3.5%. Cut-off read from the data, not from the text of the source: active = inhibition above about 50%; inactive = the rest.

SMILES	mHTT CaM bind	Pf apPOL inh
CCCN(CCC)S(=O)(=O)c1ccc(C(=O)Nc2nc(-c3ccccn3)cs2)cc1	88.0	0
COc1ccc(NC(=O)CSc2nc3c(c(=O)n2Cc2ccccc2)SC(C)C3)cc1 (centres undefined)	0	0
O=C(NCCc1ccccc1)N1CCCC1c1nc(-c2cccc(Cl)c2)no1 (centres undefined)	60.6	0
O=C(CCS(=O)(=O)c1ccc(Cl)cc1)Nc1nnc(Cc2ccc3c(c2)OCO3)o1	0	0
COc1cc(C(CCN2CCCC2)c2c(OC)cc(OC)c3c(C)cc(=O)oc23)cc(OC)c1OC (centres undefined)	0	0
O=C(O)CCCN1C(=O)C2CCCCN2c2ccc(C(=O)N3CCCC3)cc21 (centres undefined)	0	0
COc1ccccc1-c1coc2cc(OC(=O)CCC3CCCC3)ccc2c1=O	0	0
COc1ccc(C(=O)Nc2nc3n(n2)C(c2ccccc2)C=C(c2ccc(Cl)cc2)N3)cc1 (centres undefined)	62	0
COc1ccc(C2=N/C(=C\c3cccs3)C(=O)O2)cc1OC	0	0
O=C(c1ccc(Cl)cc1)c1ccco1	0	0
COc1cccc(C2C3=C(NCCN=C3c3ccc(Cl)cc3)C(=O)N2c2ccccc2)c1 (centres undefined)	0	0
COc1ccc(Cl)cc1N1CCN(C(C)C(=O)Nc2ccc(C)cc2)CC1 (centres undefined)	99	0
CCOc1ccccc1CNC(=O)c1ccc2[nH]c3c(c2c1)CN(C(C)=O)CC3	74	0
CCCn1cc2c3c(cccc31)CN(C(=O)c1ccccc1F)CC2	51	0
O=C1NN(c2ccc(Cl)c(Cl)c2)C(=O)/C1=C/c1ccc(-c2cccc(C(=O)O)c2)o1	0	0
COc1ccc(C2CC(=O)C3=C(C2)Nc2ccccc2NC3c2cc(C)ccc2C)cc1 (centres undefined)	62	0
COc1ccc(N2CCN(c3ncc4c(n3)CCN(Cc3ccc(F)cc3)C4)CC2)cc1	57	0
Cc1cc(C2(c3ccc(O)c(C)c3)C(=O)Nc3c(C)cc([N+](=O)[O-])cc32)ccc1O	85.7	0
O=C(Nc1ccccc1F)C1CC(=O)N(c2ccc(Br)cc2)C1 (centres undefined)	0	0
CCOc1cc(C2Nc3cc(C)c(C)cc3NC3=C2C(=O)CC(C)(C)C3)cc(Cl)c1O (centres undefined)	53	0
CC(C)C(=O)N1CCc2cc(C(=O)N3CCCC3)ccc21	0	0
CC(=O)N1/C(=C/c2ccncc2)C(=O)c2ccccc21	0	0
Cc1ccc(CNC(=O)c2ccc(C)cc2Cl)cc1	0	0
CC(=O)Oc1ccc2c(=O)c(Oc3ccccc3)coc2c1	0	0
O=C(c1ccc(F)cc1)N1CCC(CCNS(=O)(=O)c2ccccc2Cl)CC1	0	0
SMILES	mHTT CaM bind	Pf apPOL inh
COc1ccc(C=O)cc1OCc1ccc(Cl)cc1Cl	0	0
Cc1ccc(C)n1-c1ccc(Cl)c(O)c1	96	0
C=CCSc1nc2sc3c(c2c(=O)n1CC=C)CCC3	0	0
O=C(N1CCOCC1)N1CCN(Cc2ccc3c(c2)OCO3)CC1	0	0
Cc1cc([N+](=O)[O-])nn1CCCC(=O)Nc1cc(Oc2ccc3c(c2)CCC3)cc([N+](=O)[O-])c1	0	0
CCN1c2cc(C)ccc2-n2cccc2C12CCN(C(=O)Nc1cc(F)ccc1F)CC2	51.3	0
COc1ccc(-c2nccc(C3CCCN(C(=O)c4cccs4)C3)n2)cc1 (centres undefined)	0	0
CCOc1cccc2c1OC(c1ccc(OC)cc1)N1N=C(c3ccc(C)o3)CC21 (centres undefined)	81.0	0
CC1(C)C2CCC1(C)C(OCC(O)CN1CCN(c3cccc(C(F)(F)F)c3)CC1)C2 (centres undefined)	93	0
CCCCCCCC(=O)NN1C(=O)C(=Cc2ccc(O)c(OC)c2)SC1=S	88.1	0
CC1(c2ccc(Br)cc2)NC(=O)CS1 (centres undefined)	85.0	0
O=C(c1ccc(Cl)cc1)N1CC(C(=O)N2CCCC2)C(c2ccccc2)C1 (centres undefined)	0	0
Cc1[nH]nc(-c2ccccc2)c1Br	0	0
Cc1cccc(NC(=O)C2CCC(Cn3c(=O)[nH]c4ccsc4c3=O)CC2)c1 (centres undefined)	0	0
Cc1ccc(C(=O)N2CCC(CCNS(=O)(=O)c3cccc4cccnc34)CC2)cc1	62	0
Cc1cc2[nH]c(C(=O)Nc3ccccc3Cl)c(CN3CCOCC3)c2s1	0	0
CCOc1ccc(C2=NC3(CCN(C(C)=O)CC3)NC(c3ccccc3O)C2)cc1 (centres undefined)	51	0
CC(C)C1(C)N=C(c2ccc3c(c2)OCO3)CC(c2ccccc2O)N1 (centres undefined)	64	0
O=C(c1cccs1)N1N=C(c2cccs2)CC1c1cc([N+](=O)[O-])ccc1O (centres undefined)	0	0
O=C(c1ccccc1Br)N1CCC(c2nnc(-c3ccc(F)cc3)o2)CC1	0	0
Cc1cc(C)cc(N=C2NC(=O)/C(=C/c3ccccc3)S2)c1	0	0
CN(C)CCNC(=O)C1CCN(c2nc3ccc(-c4ccsc4)nc3s2)CC1	66	0
CC(C)(O)C#Cc1ccc(C(=O)NCc2ccco2)cc1	0	0
NC(=O)c1ccc(N2CCCCC2)c(N)c1	0	0
COc1ccc(S(=O)(=O)Nc2ccc(Cl)c(Cl)c2)c2cccnc12	0	0
SMILES	mHTT CaM bind	Pf apPOL inh
O=C(Nc1ccc(F)c(F)c1)c1ccc(F)c(S(=O)(=O)N2CCCCC2)c1	0	0
O=C(Nc1nnc(C2CC(=O)N(c3ccc(Cl)cc3)C2)o1)c1ccc(F)cc1 (centres undefined)	0	0
Cc1ccc(N=Cc2cc(Br)cc(Cl)c2O)c(O)c1	0	0
O=C(NC(=O)c1ccc(-c2ccc(Cl)cc2)s1)c1ccccc1	-	0
COc1ccc(NC(=O)Nc2nnc(Cc3cccc(Br)c3)s2)cc1	0	0
COc1ccc(NC(=O)Cn2c(-c3nonc3N)nc3ccccc32)cc1Cl	0	0
CCOc1ccc(Nc2cc(N3CCOCC3)c3noc4c3c2C(=O)c2ccccc2-4)cc1	0	0
Cc1ccc(-n2nc3c(c2NC(=O)c2cccc([N+](=O)[O-])c2)CSC3)c(C)c1	0	0
COc1ccc(C(=O)Oc2cc(C)[nH]c(=O)c2[N+](=O)[O-])cc1OC	86	0
Cc1cc(NS(=O)(=O)c2ccc(NC(=O)C3C(C=C(Cl)Cl)C3(C)C)cc2)nc(C)n1 (centres undefined)	62	0
Cc1ccc(OC(=O)OCC(C)C)c(Br)c1	0	0
Cc1ccnc(NC(c2ccc(N(C)C)cc2)c2ccc3cccnc3c2O)c1 (centres undefined)	100	0
CC1(C)C2CCC1(C)C(NC(=O)CSc1nnc(N)s1)C2 (centres undefined)	0	-
CCCc1cc(C2CCCN2Cc2ccc(OC)c(O)c2)no1 (centres undefined)	0	0

Screens: PubChem BioAssay, University of Kansas High Throughput Screening Laboratory
